This is an account of results in PubChem BioAssay (NCATS).

Experiment [1] can be described thus: Cellular viability qHTS for adrenocortical cancer (ACC) cell line SW-13 (AID 1963989). Further: nearly all actives have a fitted effect of over 65% in size.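 On activity (max response): cells grown in serum-free medium with ITS supplement; on the % scale 0 is the no-effect control and ±100 the full control effect.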 The conditions noted are these: SW-13 ACC cells viability, CellTiter-Glo, 48 h; activity (max response): active compounds read low. Put shortly: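 Viability was read as CellTiter-Glo luminescence after 48 h compound treatment (up to 46 uM final) of SW-13 cells grown serum-free; titration curves were fit with a four-parameter logistic model to give IC50 and efficacy.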

Experiment [2] can be described thus: Cellular viability qHTS for adrenocortical cancer (ACC) cell line NCI-H295R (AID 1963990). Further: nearly all actives have a fitted effect of over 60% in size. Put shortly: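 CellTiter-Glo ATP luminescence, read 48 h after compound addition, measured viability of NCI-H295R adrenocortical cells grown serum-free with ITS. Final concentrations spanned up to 46 uM. Data normalized to DMSO and doxorubicin, fitted for IC50 and maximal response.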

Each structure is given as a SMILES string. “And” between values parts separate entries of the source, which are not always exact repeats. Equal values may be shown once. Inconclusive results are not listed. Unmarked numbers belong to inactive results. The source made the active and inactive calls. The call rests on the fitted dose curve; in most records, active means well fitted cell-killing curve with a large enough effect; inconclusive means small, poorly fitted or top-dose-only effect; inactive means flat fitted curve, though single readings scatter.
Potency means the concentration at half of the fitted maximal effect.

As for `Cc1ccc(-c2ccc(C)cn2)nc1`, the activity (max response) in experiment [1] was -26.3%. Also, the Potency result in experiment [2] was “inactive”.

On to `CCc1cc2c(c(OCC(F)(F)F)c(C(=O)NC3CCN(C(=O)CO)CC3)n2C)c(=O)n1CC(=O)c1ccccc1`, for which, in experiment [1], the activity (max response) is -16.3%. Further, the Potency entry in experiment [2] was “inactive”.

With `N#C[C@@H]1C[C@@H]2C[C@@H]2N1C(=O)[C@@H](N)C12CC3CC(CC(O)(C3)C1)C2`, the activity (max response) in experiment [1] was 7.26%. The Potency result in experiment [2] is “inactive”.

For `CN1CC[C@H](c2c(O)cc(O)c3c(=O)cc(-c4ccccc4Cl)oc23)[C@H](O)C1`, the figures for the Potency in experiment [1] and in experiment [2] were 0.184 µM (active) and 0.103 µM (active), respectively.

Regarding `NC(N)=NC(=O)Cc1c(Cl)cccc1Cl`, the activity (max response) in experiment [1] was -7.72%. Moreover, in experiment [2], the Potency entry is “inactive”.

In the case of `Cc1nc2ccccn2c(=O)c1CCN1CCC(C(=O)c2ccc(F)cc2)CC1`, the activity (max response) in experiment [1] was -20%. For the same compound, the Potency result in experiment [2] is “inactive”.

For `Cc1cc(C)c(/C=C2\C(=O)Nc3ccccc32)[nH]1`, in experiment [1], the activity (max response) was 5.7% and 12.2%. For the same compound, the Potency entry in experiment [2] was “inactive”.

On to `CCC(=O)O[C@]1(C(=O)CO)CC[C@H]2[C@@H]3CCC4=CC(=O)CC[C@]4(C)[C@H]3CC[C@@]21C`, for which the activity (max response) in experiment [1] was 7.43%. For the same compound, the Potency result in experiment [2] was “inactive”.

As for `CCOCOC[C@H](C[C@H](C)C(=O)NO)NC(=O)c1ccc(Oc2ccccc2)cc1`, in experiment [1], the activity (max response) is -8.03%. The Potency entry in experiment [2] was “inactive”.

With `CN(C)CCCN1c2ccccc2Sc2ccc(Cl)cc21`, the Potency is 14.6 µM (active) in experiment [1] and 18.4 µM (active) in experiment [2].

With `CCCN1C[C@H](CSC)C[C@@H]2c3cccc4[nH]cc(c34)C[C@H]21`, in experiment [1], the activity (max response) is -4.04%. The Potency entry in experiment [2] was “inactive”.

On to `Clc1cccc(-c2ccc(-c3nnc(CCCc4ccc5cccnc5n4)o3)cc2)c1`, for which, in experiment [1], the activity (max response) was -11.9%. Besides, in experiment [2], the Potency entry was “inactive”.

Take `CC(=O)[C@@]1(O)CC[C@H]2[C@@H]3C[C@H](C)C4=CC(=O)CC[C@]4(C)[C@H]3CC[C@@]21C`: the activity (max response) in experiment [1] is -1.82%. Moreover, the Potency result in experiment [2] is “inactive”.

With `C[C@H]1C[C@@H]2[C@H]([C@@H](O)C[C@@]3(C)[C@H]2CC[C@]3(O)C(=O)CO)[C@@]2(C)C=CC(=O)C=C12`, the activity (max response) in experiment [1] is 8.4% and 9.49%. The Potency entry in experiment [2] was “inactive”.

With `O=C(CCCCCCCCC#CI)Oc1ccccc1`, the activity (max response) in experiment [1] is -0.224%. In addition, the Potency in experiment [2] was 13 µM (active).

For `CC(Oc1c(Cl)cccc1Cl)C1=NCCN1` (stereo not drawn), in experiment [1], the activity (max response) was 12.6%. Further, the Potency entry in experiment [2] is “inactive”.

With `CCCCc1nc(Cl)c(CO)n1Cc1ccc(-c2ccccc2-c2nn[nH]n2)cc1`, the activity (max response) in experiment [1] was 12.4%. Besides, the Potency entry in experiment [2] was “inactive”.

For `N/C(=N\N=C\c1ccc(Cl)cc1)N/N=C/c1ccc(Cl)cc1`, the activity (max response) in experiment [1] is -4.76%. Further, the Potency result in experiment [2] is “inactive”.

As to `O=C(CS)Nc1ccccc1`, the activity (max response) in experiment [1] was -14.1%. For the same compound, the Potency result in experiment [2] was “inactive”.

As for `COc1ncc(Nc2ncc(C(C)N3CCN(S(C)(=O)=O)CC3)cc2-c2nc(C)nc(N)n2)cc1F` (stereo not drawn), the activity (max response) in experiment [1] is -11.9%. Moreover, the Potency result in experiment [2] was “inactive”.

Regarding `Cn1c(=O)c(Oc2ccc(F)cc2F)cc2cnc(NC3CCOCC3)nc21`, the activity (max response) in experiment [1] is -3.03%. Moreover, the Potency result in experiment [2] is “inactive”.

On to `CN1C(=O)N(c2cc(Cl)cc(Cl)c2)C(=O)[C@]12CN(Cc1cc(C(=O)O)cs1)C[C@H]2c1ccc(C#N)cc1`, for which, in experiment [1], the activity (max response) is -17%. In addition, the Potency entry in experiment [2] is “inactive”.

As to `CC(=O)OCC(=O)[C@@]1(O)[C@H](C)C[C@H]2[C@@H]3CCC4=CC(=O)C=C[C@]4(C)[C@@]3(F)[C@@H](O)C[C@@]21C`, in experiment [1], the activity (max response) was 2.72%. In addition, the Potency result in experiment [2] is “inactive”.

Take `N#C/C(=C1\SCC(c2ccccc2Cl)S1)n1ccnc1` (stereo not drawn): in experiment [1], the activity (max response) is -13.5%. Moreover, the Potency result in experiment [2] was “inactive”.
